In the library only some 31% were active in any assay of this set; here they are far more common.
CYP2C19 activ – human CYP2C19 activators, primary screen, biochemical, luminescence; Cytochrome P450 2C19 (Homo sapiens), P33261; recombinant CYP2C19, luciferin-H EGE luminescence; hits give high values; 0 = fully inhibited enzyme, 1 = untreated enzyme; activation factor at 5 µM; 96,000 tested, under 10 active;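 active means activation factor of at least 2 at 5 µM in the primary screen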;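 further: 0 = wells with 2.5 mM tranylcypromine and 1 = vehicle-only wells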
PLAP activator – PLAP enzyme activators, biochemical, luminescence, HTS; Alkaline phosphatase, placental type (Homo sapiens), P05187; purified PLAP enzyme, luminescent substrate read-out; hits give high values; activation fold at 20 µM; 96,000 tested, 1.2% active; AID 696, 2007; in the data active means activation fold above about 2
Target sequence (P05187 whole entry, looked up): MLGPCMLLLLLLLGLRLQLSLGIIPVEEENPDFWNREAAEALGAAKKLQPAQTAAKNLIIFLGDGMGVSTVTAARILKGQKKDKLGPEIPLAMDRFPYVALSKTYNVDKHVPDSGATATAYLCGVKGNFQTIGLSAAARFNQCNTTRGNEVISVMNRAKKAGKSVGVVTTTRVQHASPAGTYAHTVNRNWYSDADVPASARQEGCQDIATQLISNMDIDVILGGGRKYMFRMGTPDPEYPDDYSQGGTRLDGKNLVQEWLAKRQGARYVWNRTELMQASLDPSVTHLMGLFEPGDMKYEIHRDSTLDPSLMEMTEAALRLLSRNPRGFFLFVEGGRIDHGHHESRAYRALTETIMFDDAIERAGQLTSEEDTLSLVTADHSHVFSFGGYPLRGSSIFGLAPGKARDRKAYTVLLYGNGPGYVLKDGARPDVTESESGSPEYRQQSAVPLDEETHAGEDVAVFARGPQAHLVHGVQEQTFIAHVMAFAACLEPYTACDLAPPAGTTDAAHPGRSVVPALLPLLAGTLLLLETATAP
CYP2C9 activ – human CYP2C9 activators, primary screen, biochemical, luminescence; AID 1024, 2008; Cytochrome P450 2C9 (Homo sapiens), P11712; 96,000 tested, 1.4% active; activation factor at 5 µM; recombinant CYP2C9, luciferin-H conversion; hits give high values; factor 1 = untreated enzyme, 0 = blocked;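 active means activation factor of 2 or more for CYP2C9 at a 5 µM dose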;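 further: 0 = sulfaphenazole-blocked wells and 1 = vehicle-only wells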
CYP2C19 inh – blockers of cytochrome P450 2C19 activity – biochemical, luminescence, ADME assay, primary screen. AID 778, 2007. 96,000 tested, 21% active. inhibition, % at 5 µM. CYP2C19 Supersomes, luciferin-H EGE luminescence, 30 min. P33261;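 active means CYP2C19 inhibition above a set limit at 5 µM in the primary screen, cut at about 50% in these data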;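 further: plate controls were negative control wells for no effect and 2.5 mM tranylcypromine positive control for full effect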
CYP2C9 inhib – blockers of cytochrome P450 2C9 activity – biochemical, luminescence, ADME assay, primary screen; inhibition, % at 5 µM; CYP2C9 Supersomes, luciferin-H conversion; P11712; AID 777, 2007; 96,000 tested, 20% active;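 active means blocking of liver enzyme CYP2C9 beyond about 50% at 5 µM, limit read from the data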
Starred values were filed as active, the others as inactive.

SMILES	CYP2C19 activ	PLAP activator	CYP2C9 activ	CYP2C19 inh	CYP2C9 inhib
N#CC1=C(N)Oc2c(c(=O)oc3ccccc23)C1c1ccncc1 (stereo not given)	0.4	1	0	57*	96*
Cc1ccc(N(C)C(=O)Oc2ccc(C(=O)c3ccc(Cl)cc3)cc2)cc1	0.5	1.2	0.4	50*	60*
CC(Cc1ccccc1)[n+]1cc(/N=C(\[O-])Nc2ccccc2)on1 (stereo not given)	0.7	0.8	0.3	31	72*
CCOC(=O)c1cc(C)n(CCc2cnc[nH]2)c1C	0	2.4*	0	100*	99*
COCCOC(=O)c1c(C)n(C)c2ccc(OC(=O)N(C)C)cc12	0.7	1.8	0.5	27	54*
CC(=O)Nc1ccc(OC(=O)N(C)c2ccccc2)cc1	0.9	0.9	0.9	12	5
Cc1nc2nc(SCC(=O)N3CCC4(CC3)OCCO4)nn2c(C)c1Cc1ccccc1	0.7	1.6	0.8	31	23
CCC(=NCc1cc(OC)cc(OC)c1)c1c(O)n(C)c(=O)n(C)c1=O	0.7	1.2	0.2	29	81*
O=c1cccc2n1CC1CC2CN(Cc2cccc(Cl)c2Cl)C1 (stereo not given)	0.1	1.4	0.7	88*	26
O=C1C2CCCN2C(c2ccccc2)N1c1ccccn1 (stereo not given)	1	0.9	0.9	-2	8
CC(=O)Nc1ccc2c(c1)CC1(C(=O)N(C)C(=O)N(C)C1=O)C1CCCN21 (stereo not given)	1	1.4	0.9	4	7
CC(=NC(C)c1ccccc1)c1c(O)[nH]c(=O)[nH]c1=O (stereo not given)	1.1	1	1	-15	2
COc1cccc(N2C(=O)NC(=O)C3(Cc4cc(C)ccc4N(C)C3)C2=O)c1 (stereo not given)	0.6	1.6	0.2	37	84*
CN(Cc1ccccc1)C(=C(Cl)Cl)/C(=C1/NCCN1Cc1ccc(Cl)nc1)[N+](=O)[O-]	0.1	1.4	0.5	93*	49
COc1ccc(OC)c(N2C(=O)NC(=O)C3(Cc4cc(C)ccc4N(C)C3)C2=O)c1 (stereo not given)	0.6	1.5	0.2	40	80*
COc1ccc2c(c1)CC1(CN2C)C(=O)NC(=O)N(CCc2ccccc2)C1=O (stereo not given)	0.9	1.5	0.7	14	34
O=C(O)c1nonc1-c1nonc1C(=O)O	1	0.8	1	3	0
CCC(=Nc1ccc(OC)cc1OC)c1c(O)n(C)c(=O)n(C)c1=O	0.9	1.6	0.9	10	10
CC(C)CC1C(C#N)=C(N)Oc2c1c(=O)oc1ccccc21 (stereo not given)	0.7	0.9	0.2	28	77*
CCn1nc(-c2cccs2)nc2c(=O)n(C)c(=O)nc1-2	0	0.9	0.1	99*	91*
Cc1ccc2c(c1)CC1(CN2C)C(=O)NC(=O)N(c2cc(C)ccc2C)C1=O (stereo not given)	0.8	1.6	0.4	23	59*
CCC(=NCCOc1ccc(Cl)cc1)c1c(O)n(C)c(=O)n(C)c1=O	0.8	1.3	0.8	15	18
CCOc1ccc(C2C(C#N)=C(N)Oc3c2c(=O)oc2ccccc32)cc1 (stereo not given)	0.9	1	0.2	9	83*
CCOC(=O)c1c(C)[nH]c(C(=O)C(Cc2ccccc2)N(C)C)c1C (stereo not given)	0.6	1.5	0.2	37	84*
CC(C)C1(C)N=C(c2nc3ccccc3cc2C(=O)O)NC1=O (stereo not given)	1	1	1.1	-4	-14
SMILES	CYP2C19 activ	PLAP activator	CYP2C9 activ	CYP2C19 inh	CYP2C9 inhib
CCC(=NCc1ccc2c(c1)OCO2)c1c(O)n(C)c(=O)n(C)c1=O	0.7	1.3	0.4	29	62*
CCCOP(=O)(O)c1c([N+](=O)[O-])cc(C(F)(F)F)cc1[N+](=O)[O-] (tested in a mixture with another compound)	0.9	0.9	0.8	8	20
CCC(=O)N1c2ccc(S(=O)(=O)CCC(=O)N3CCC4(CC3)OCCO4)cc2CC1C (stereo not given)	0.7	1.1	0.8	25	24
CC1=CC(=C2C(=O)NC(=S)NC2=O)C=C(C(F)(F)F)N1C	1.1	0.7	1	-5	0
O=C(NC1CC2CCC(C1)N2Cc1nnnn1Cc1ccco1)NC12CC3CC(CC(C3)C1)C2 (stereo not given)	0.3	6.3	0.5	71*	54*
CC12CN3CCN(C1)CC(C)(C3)C2=NO	1	0.9	1	-3	-4
O=C1C2CCCN2C(c2ccc(Cl)cc2)N1c1ccccn1 (stereo not given)	1.1	1.5	1.1	-5	-10
CCC(C)N1CCN(C(=O)Cc2ccccc2)CC1 (stereo not given)	0.6	0.9	1	36	5
COc1ccccc1N1C(=O)NC(=O)C(CCc2ccncc2)(CCc2ccncc2)C1=O	0.1	1	0.3	91*	69*
CCC(=NCCc1c[nH]c2ccccc12)c1c(O)n(C)c(=O)n(C)c1=O	0.4	1.7	0.5	59*	50*
CC(=NCc1ccc2c(c1)OCO2)c1c(O)n(C)c(=O)n(C)c1=O	0.9	0.7	0.8	7	23
COC(=O)C1=C(N)Oc2c(c(=O)oc3ccccc23)C1c1cccnc1 (stereo not given)	0.8	0.9	0.1	23	92*
COc1cc(CN2C(=O)NC(=O)C3(Cc4cc(C)ccc4N(C)C3)C2=O)cc(OC)c1 (stereo not given)	0.6	1.4	0.5	36	48
C=C1C(O)(c2ccccc2)C2CC[N+]1(C)CC2 (stereo not given)	0.9	1.2	1	6	1
O=c1[nH]c(=S)n(Cc2ccc(F)cc2)c(O)c1C=NCc1cccnc1	0.3	0.9	0.8	66*	15
COC(=O)c1c(C)[nH]c(C(=O)C(Cc2ccccc2)N(C)C)c1C (stereo not given)	0.1	1.6	0.1	92*	92*
CCOP(=O)(OCC)C(NC(=O)C(C)C)C(Cl)(Cl)Cl (stereo not given)	0.9	0.9	1	6	0
CN(C)c1ccc(CN2CC=C(c3ccc(F)cc3)CC2)cc1	0.4	1.3	1.1	62*	-7
COc1ccc2c(c1)c(C(=O)CN1CCN(C)CC1)c(C)n2Cc1ccccc1	0.8	1.7	1	20	0
COc1ccc(-c2nc3ccccc3c(=O)n2-c2cccnc2)cc1	0.9	1.1	0.9	8	12
Cc1cc(Cl)ccc1OC(C)C(=O)O (stereo not given)	1	0.9	1	-5	4

Screening data deposited in PubChem by Sanford-Burnham Center for Chemical Genomics.
